According to PubChem BioAssay (EPA / NIEHS):
Values joined by “and” are separate entries in the source; they are usually repeats but may differ in a detail not shown here. Equal values may be shown once. Some compounds were tested as several samples or in several runs, with calls that do not always agree. Active and inactive are the calls of the source. The calls were made as follows: active = hit-call score of the fitted dose curve at least 0.9, where 1 is the maximum; inactive = score below 0.9.

biological target: Paired box protein Pax-6 (Homo sapiens) (UniProt P26367); assay: ATG_Pax6_CIS: Attagene CIS-FACTORIAL HepG2 Assay for human Paired Box 6 (PAX6) (AID 2282956); conditions: HepG2 CIS-FACTORIAL PAX6 reporter transcription, RNA readout; actives raise or lower the signal
Procedure: ATG_CIS is a cell-based, multiplexed-readout assay that uses HepG2, a human liver cell line, with measurements taken at 24 hours after chemical dosing in a 24-well plate.ATG_Pax6_CIS is one of 52 assay component(s) measured or calculated from the ATG_CIS assay. It is designed to make measurements of mRNA induction, a form of inducible reporter, as detected with fluorescence intensity signals by Reverse transcription polymerase chain reaction (RT-PCR) and Capillary electrophoresis technology.Data from the assay component ATG_Pax6_CIS was analyzed into 1 assay endpoint. This assay endpoint, ATG_Pax6_CIS, was analyzed with bidirectional fitting relative to DMSO as the negative control and baseline of activity. Using a type of inducible reporter, measures of mRNA for gain or loss-of-signal activity can be used to understand the reporter gene at the transcription factor-level as they relate to the gene PAX6. Furthermore, this assay endpoint can be referred to as a primary readout, because this assay has produced multiple assay endpoints where this one serves a reporter gene function. To generalize the intended target to other relatable targets, this assay endpoint is annotated to the dna binding intended target family, where the subfamily is paired box protein.
Human liver HepG2 cells are transiently transfected with multiple reporter transcription units (MRTUs) in 6-well plates using FuGene 6 reagent (Roche; 3 ml FuGene/1 mg DNA). The MRTU constructs are regulated by a cis-regulating element (promoter). […] A major difference between the CIS and TRANS system is that in CIS activities of endogenous TFs are measured, whereas the TRANS assay evaluates changes in activities of exogenous, chimeric NR-Gal4 proteins. […] At the end of 24 hour incubation, total RNA was isolated using TriZol reagent (Invitrogen). The isolated RNA is then reverse-transcribed using oligo(dT) primer and Mo-MLV reverse transcriptase (Invitrogen) with DNAse I (Ambion) treatment for 30 min. The one-tenth of the produced cDNA was amplified by PCR using Taq DNA polymerase (Invitrogen) and two reporter sequence-specific primers. The PCR products were fluorescently labeled by primer extension with 6-arboxyfluorescein (6-FAM) 5'-labeled reporter sequence-specific primer (2 min at 95 C, 20 s at 68 C and 10 min at 72 C) and these products were digested with 5U of HpaI (New England Biolabs) for 2h at 37 C. The fragments were purified using Qiaquick PCR columns (Qiagen), analyzed on an ABI 3130xL genetic analyzer (Applied Biosystems) with peak positions identified by using a set of X-rhodamine (ROX)-labeled MapMarker1000 molecular weight standards (BioVentures). The raw capillary electrophoresis data was processed using Attagraph software (Attagene).

Chain of Paired box protein Pax-6 (Homo sapiens) (P26367 whole entry, looked up): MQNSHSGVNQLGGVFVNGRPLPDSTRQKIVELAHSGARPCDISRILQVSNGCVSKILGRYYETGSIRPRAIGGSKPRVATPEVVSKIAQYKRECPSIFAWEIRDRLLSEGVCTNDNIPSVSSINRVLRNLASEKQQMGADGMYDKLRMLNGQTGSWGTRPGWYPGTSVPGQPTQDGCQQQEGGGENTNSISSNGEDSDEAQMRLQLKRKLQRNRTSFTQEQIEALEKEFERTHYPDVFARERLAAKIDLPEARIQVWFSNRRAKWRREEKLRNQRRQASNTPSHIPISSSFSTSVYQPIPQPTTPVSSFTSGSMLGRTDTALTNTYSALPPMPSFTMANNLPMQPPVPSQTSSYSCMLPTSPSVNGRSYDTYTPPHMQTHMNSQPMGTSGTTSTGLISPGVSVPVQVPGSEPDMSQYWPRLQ

**Q.** For `C=CCOC(Cn1ccnc1)c1ccc(Cl)cc1Cl` (stereo not given), which AC50 is on record?
**A.** 50 µM (active)

**Q.** `S=C(S)NCCNC(=S)S.[Mn+2].[S-]C([S-])=NCCN=C([S-])[S-].[Zn+2]` was tested. Which AC50 did it give?
**A.** 9.92 µM (active) and 15 µM (active) and 12 µM (active)

**Q.** What about the outcome of the same compound?
**A.** inactive

**Q.** With `CC(C)CCCCCCc1ccc(O)cc1` as the compound, how does the outcome read?
**A.** inactive

**Q.** What about the AC50 of the same compound?
**A.** 17.9 µM (active) and 20.8 µM (active) and 19.9 µM (active)

**Q.** For `CCCOC(=O)c1ccc(C(=O)OCCC)nc1`, which outcome is on record?
**A.** inactive

**Q.** `CCC(O)=C1C(=O)CC(C(=O)O)CC1=O` (stereo not given) was tested. Which outcome did it give?
**A.** inactive

**Q.** For `COC(=O)CSc1cc(N=c2sc(=O)n3n2CCCC3)c(F)cc1Cl`, which outcome is on record?
**A.** inactive

**Q.** `COc1nc(C)nc(NC(=O)NS(=O)(=O)c2ccccc2OCCCl)n1` was tested. Which outcome did it give?
**A.** inactive

**Q.** Which results are given for `CC(C)(c1ccc(O)cc1)c1ccc(O)cc1`?
**A.** AC50: 105 µM (active) [middle of 4 runs]; outcome: inactive

**Q.** Which outcome does the source give for `CCOC(=O)NCCOc1ccc(Oc2ccccc2)cc1` here?
**A.** inactive

**Q.** `COCCO` was tested. Which outcome did it give?
**A.** inactive

**Q.** With `COC(=O)c1ccccc1C(=O)O` as the compound, how does the outcome read?
**A.** inactive

**Q.** With `CC(C)(C)[C@@H](O)[C@@H](Cc1ccc(Cl)cc1)n1cncn1` as the compound, how does the outcome read?
**A.** inactive

**Q.** With `N#CSCSc1nc2ccccc2s1` as the compound, how does the AC50 read?
**A.** 11.1 µM (active)

**Q.** What about the outcome of the same compound?
**A.** inactive

**Q.** How did the outcome turn out when `Oc1ccc(C(c2ccc(O)cc2)C(Cl)(Cl)Cl)cc1` was run?
**A.** inactive

**Q.** For `COC(=O)c1cccc(C)c1S(=O)(=O)NC(=O)Nc1nc(OCC(F)(F)F)nc(N(C)C)n1`, which outcome is on record?
**A.** inactive

**Q.** With `CCCCOCCOCCOCc1cc2c(cc1CCC)OCO2` as the compound, how does the outcome read?
**A.** inactive

**Q.** With `CCCCC(CC)COC(=O)c1ccccc1C(=O)O` (stereo not given) as the compound, how does the outcome read?
**A.** inactive

**Q.** With `CCCN(CCC)c1c([N+](=O)[O-])cc(C(F)(F)F)c(N)c1[N+](=O)[O-]` as the compound, how does the outcome read?
**A.** inactive

**Q.** For `c1ccc2[nH]c(-c3cscn3)nc2c1`, which outcome is on record?
**A.** inactive

**Q.** Which outcome does the source give for `C#CCOC(=O)[C@@H](C)Oc1ccc(Oc2ncc(Cl)cc2F)cc1` here?
**A.** inactive

**Q.** With `OB(O)O` as the compound, how does the outcome read?
**A.** inactive

**Q.** Which AC50 does the source give for `CCN(Cc1c(F)cccc1Cl)c1c([N+](=O)[O-])cc(C(F)(F)F)cc1[N+](=O)[O-]` here?
**A.** 7.64 µM (active)

**Q.** For `CCOC(=O)C(C)Oc1ccc(Oc2nc3ccc(Cl)cc3o2)cc1` (stereo not given), which outcome is on record?
**A.** inactive

**Q.** `CCCCCCC(C)OC(=O)COc1nc(F)c(Cl)c(N)c1Cl` (stereo not given) was tested. Which outcome did it give?
**A.** inactive

**Q.** Which outcome does the source give for `CCC(C)OC(=O)N1CCCCC1CCO` (stereo not given) here?
**A.** inactive

**Q.** `O=C(c1ccc(O)cc1O)c1ccc(O)cc1O` was tested. Which outcome did it give?
**A.** inactive

**Q.** How did the outcome turn out when `COC(=O)c1ccc(I)cc1S(=O)(=O)NC(=O)Nc1nc(C)nc(OC)n1` was run?
**A.** inactive

**Q.** With `C[C@]12C[C@H](O)[C@H]3[C@@H](CCC4=CC(=O)CC[C@@]43C)[C@@H]1CC[C@@H]2C(=O)CO` as the compound, how does the outcome read?
**A.** inactive

**Q.** Which outcome does the source give for `CCCOC(=O)NCCCN(C)C` here?
**A.** inactive

**Q.** `COc1c(Cl)ccc(Cl)c1C(=O)O` was tested. Which outcome did it give?
**A.** inactive

**Q.** For `CCOC(=O)c1ccc(O)cc1`, which AC50 is on record?
**A.** 100 µM (active)

**Q.** What about the outcome of the same compound?
**A.** inactive

**Q.** `COC(=O)c1c(Cl)nn(C)c1S(=O)(=O)NC(=O)Nc1nc(OC)cc(OC)n1` was tested. Which outcome did it give?
**A.** inactive

**Q.** With `CCCCOC(=O)C(C)Oc1ccc(Oc2ccc(C(F)(F)F)cn2)cc1` (stereo not given) as the compound, how does the outcome read?
**A.** inactive

**Q.** With `CCNc1nc(N)nc(Cl)n1` as the compound, how does the outcome read?
**A.** inactive

**Q.** With `CC(=O)S[C@@H]1CC2=CC(=O)CC[C@]2(C)[C@H]2CC[C@@]3(C)[C@@H](CC[C@@]34CCC(=O)O4)[C@H]12` as the compound, how does the outcome read?
**A.** inactive
